Compound activity: PubChem BioAssay, several laboratories
Compounds with a hit are over-represented: about 1.7% of the library has one in this group of screens.
RecA splice inh: inhibitors of M. tuberculosis RecA intein splicing. P9WHJ3. cell-free RecA intein splicing, fluorescence. inhibition, % (concentration not given with the values). 290,000 tested, 0.75% active. AID 2221; in the data active = inhibition above about 30%; inconclusive = no clear call, values can overlap the other calls;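 also: 0% = vehicle wells and 100% = reference inhibitor control wells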
Mtb betalactam: beta-lactam sensitization of Mtb H37Rv. AID 434955. M. tuberculosis H37Rv growth with meropenem, percent inhibition. inhibition, % at 25 µM. 330,000 tested, 0.27% active;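 also: growth measured after seven days incubation then overnight dye step; 0% = bacteria only wells and 100% = bacteria with antibiotic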
PfHsp40 rescue: compounds rescuing yeast from Plasmodium falciparum HSP40 toxicity | S. cerevisiae expressing PfHsp40, growth rescue, ATP luminescence | growth rescue, % at 12.5 µM | 340,000 tested, 0.68% active | AID 504582; in the data active = growth rescue above about 28%, passing the limit was not always enough; inconclusive = no clear call, values can overlap the other calls;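 also: yeast W303a lacking pdr1 and pdr3 grown in galactose medium; growth measured after three days at 30 °C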
Mtb hypoxia rep: reduces hypoxia-regulated biosensor signal in M. tuberculosis. M. tuberculosis hypoxia-regulated fluorescent reporter, fluorescence. fluorescence inhibition, % (no concentration beside the values). 300,000 tested, 0.1% active. AID 1159583; in the data active = fluorescence inhibition mostly above about 23%, no sharp cut-off; inactive = mostly below about 17%
CCHFV vOTU inh: CCHFV vOTU protease inhibition; Pep-AMC fluorescence; 370,000 tested, 0.55% active; AID 651958; inhibition, % at 11.5 µM; in the data active = inhibition above about 30%; also: 0% = vehicle wells with enzyme and 100% = no enzyme wells
GFP chromo cs: counter-screen: blocks GFP chromophore formation; shares compounds with RecA splice inh; cell-free GFP chromophore formation, fluorescence; EC50, µM; 2,100 tested, 83% active; AID 434968
* = called active by the depositor; ? = inconclusive; / = no result given; ! = not active in a repeat. Unless noted, no rule for the calls is given here.

SMILES	RecA splice inh	Mtb betalactam	PfHsp40 rescue	Mtb hypoxia rep	CCHFV vOTU inh	GFP chromo cs
C#CCOc1ccc(Cl)cc1C=NO	/	/	/	10	/	/
CC(=O)n1cc(N(C(=O)CCl)c2ccccc2)c2ccccc21	86*	100	8	/	9	4.4*
Cc1c([N+](=O)[O-])cnc(Sc2ccccc2)c1[N+](=O)[O-]	85*	98	1	6	20	0.18*
COc1ccc(C2=NN(C(=O)/C=C/c3ccccc3)C(c3ccccc3)C2)c(OC(C)=O)c1 (stereo unspecified)	36*	63	0	-5	1	>38
COc1cccc(-c2sc3ccc(OC)cc3c2-c2cc(F)cc(OC)c2)c1	/	8	0	/	4	/
CC(=O)Nc1nc(-c2ccc3ccccc3c2)cs1	1	46	0	0	0	/
O=C(Nc1ccc(N2CCOCC2)cc1)Nc1ccc2nsnc2c1	54*	-4	-1	0	-8	>38
C/C(CC(=O)Nc1ccccn1)=N\NC(=O)c1ccncc1	85*	99	/	/	/	6.8*
C=CCC(CC(=O)N(CCO)Cc1ccccc1)C(=O)NCCOC(=O)C(CC=C)Cc1ccc(F)cc1 (stereo unspecified)	/	/	/	8	/	/
CC(=O)c1coc2c1cc(O)c1ccccc12	4	?	0	20	0	/
O=S(=O)(Nc1c(O)ccc2ccccc12)c1ccc(F)cc1	95*	2	0	7	2	3*
CCCn1nc([N+](=O)[O-])c(C(C#N)c2nc3ccccc3s2)c(Cl)c1=O (stereo unspecified)	81*	59	?	14	18	6.1*
Cn1cnc([N+](=O)[O-])c1S(=O)(=O)c1cccc(Cl)c1	61*	100	3	/	19	27*
CC(NC(=O)/C(C#N)=C/c1ccc(Cl)c([N+](=O)[O-])c1)c1ccccc1 (stereo unspecified)	62*	81	/	/	6	14*
CCN(CC)c1ccc(/C=N/Nc2nc(C)cc(=O)[nH]2)c(O)c1	39*	7	3	/	10	>38
CCOC(=O)C1C2COc3ccc(C)cc3C2N2C(=O)CN(Cc3ccc(C)cc3)C(=O)[C@@]12C (stereo partly specified)	/	/	/	12	/	/
Fc1cccc(CCN2CCNCC2CC2CCCCC2)c1 (stereo unspecified)	/	/	/	19	/	/
Cc1ccc(N2C(=O)NC(=O)/C(=C/c3ccc(OC(=O)c4cccs4)cc3)C2=O)cc1	34*	93	0	5	3	0.82*
COc1ccc2[nH]c(CN3CCC(CO)(CCOc4ccccc4)CC3)c(C)c2c1	40*	70	-2	-2	-5	>38
COc1ccc([N+](=O)[O-])cc1NC(=O)COC(=O)c1ccccc1C(=O)c1ccccc1	-2	3	-1	7	-17	/
CN1/C(=C/C(=O)c2nc(S(C)(=O)=O)ncc2Cl)C(C)(C)c2ccccc21	77*	96	2	/	/	6.3*
C=CCN(c1ccccc1)S(=O)(=O)c1cccc(C(=O)O)c1	-1	-8	0	/	21	/
C(=Cc1ccccc1)C=NNc1nc(N2CCOCC2)nc(N2CCOCC2)n1	/	/	/	7	/	/
CCOC(=O)c1c(C)[nH]c(C(=O)NN=Cc2ccccc2Cl)c1C	/	/	/	6	/	/
Cc1ccc(Sc2c(C)[nH]n(C(C)(C)C)c2=O)cc1	50*	-17	1	11	2	40*
SMILES	RecA splice inh	Mtb betalactam	PfHsp40 rescue	Mtb hypoxia rep	CCHFV vOTU inh	GFP chromo cs
COc1ccc(-c2oc(NC(=O)CCl)c(C#N)c2-c2ccc(OC)cc2)cc1	90*	98	0	4	17	1.4*
CS(=O)(=O)c1ncc(Cl)c(C(=O)Nc2ccc(N3CCOCC3)cc2)n1	45*	3	0	10	/	38*
O=C1/C(=C\c2cccc(O)c2O)SC(=S)N1Cc1ccccc1	36*	-1	0	/	10	39*
Cc1cccc(N2C(=O)C(Cl)=C(N3CCOCC3)C2=O)c1	87*	?	0	2	1	4.5*
COC(=O)c1cc([N+](=O)[O-])c(-n2ccnc2)c([N+](=O)[O-])c1	71*	9	-1	2	-10	11*
COc1ccc2c(c1)C1C(CO2)C(c2ccccc2)[C@]2(C)C(=O)Nc3ccccc3C(=O)N12 (stereo partly specified)	/	/	/	4	/	/
CCc1ccc2c(c1)C(NC(C)=O)C(=O)N2CCN1CCOCC1 (stereo unspecified)	49*	2	-3	/	18	>38
Cc1c(C(C)CC(C)O)oc(=O)c2c1Oc1c(C)c(C(C)CC(C)O)oc(=O)c1C2 (stereo unspecified)	/	/	/	18	/	/
CCCCCCCCCC[N+](C)(C)CC/C=C1/c2ccccc2Sc2ccc(Cl)cc21	69*	100	-1	/	/	12*
CC(=NNC(=O)C1CCCC1)c1ccc(Cl)c(Cl)c1	/	/	/	6	/	/
O=C(CC1CC=CCC(Cc2ccc(F)cc2)C(=O)OC(c2ccccc2)CNC1=O)NC(CO)Cc1ccccc1 (stereo unspecified)	/	/	/	4	/	/
C#CCOc1c(Br)cc(C=NNC(=O)CN2CCOCC2)cc1OCC	/	/	/	1	/	/
N#CCC(Cc1ccccc1)N1CCC(O)CCC1=O (stereo unspecified)	/	/	/	18	/	/
COC(=O)c1cc(NC(=O)Nc2ccccc2OC)cc(C(=O)OC)c1	40*	9	0	0	-4	>38
Cc1cccc2cc(C=NNC(=O)c3ccncc3)c(Cl)nc12	/	/	/	3	/	/
O=[N+]([O-])c1cc(S(=O)(=O)C(F)(F)F)ccc1Sc1nc2ccccc2s1	85*	99	?	/	2	0.25*
COc1ccccc1OCc1cc(C(=O)N2CCN(C)C(c3ccccc3)C2)no1 (stereo unspecified)	-2	4	-1	4	9	/
O=C(O)c1ccc2c3c(ncnc13)-c1ccccc1C2=O	44*	66	/	2	/	4.4*
N#CCC(c1ccccc1)N1CCN(Cc2ccccc2)CCC1=O (stereo unspecified)	/	/	/	9	/	/
CCCCCCCCCCC[N+](C)(C)CC/C=C1/c2ccccc2Sc2ccc(Cl)cc21	63*	100	-4	/	/	9.5*
O=C(C=Cc1ccco1)c1cc(Cl)ccc1O	/	/	-1	6	-7	/
Cc1cc(C(=O)NN=Cc2ccc[nH]2)no1	/	/	/	5	/	/
CC(C)(C)OC(=O)NCCc1nnc(S(=O)(=O)Cc2ccc(Cl)cc2Cl)o1	85*	4	0	/	9	>38
CN1C(=O)/C(=C/c2ccc(-c3ccccc3[N+](=O)[O-])o2)SC1=Nc1ccc(Cl)c(C(=O)O)c1	45*	9	-1	/	10	23*
CCC(CC)CN1C(Nc2ccccc2)=NCC1CC(C)C (stereo unspecified)	/	/	/	2	/	/
CCn1c(-c2ccccc2)c(C(=O)CCl)c2ccccc21	40*	99	1	15	-6	1.6*
Cc1c(OCC(=O)Nc2cccnc2)ccc2c3c(c(=O)oc12)CCC3	94*	-2	-1	8	5	10*
